The values that follow come from the supplement of paper PMC12340641.

Test [1] addresses IKZF1 (dCK*-IKZF1 fusion in HEK293FT) (UniProt Q13422). Put plainly: inhibition of IKZF1 HTRF signal (DMSO = 0%, pomalidomide 10 uM = 100%); higher = lower IKZF1 protein level. The settings on record: compound concentration: 5 uM, overnight (~20 h). In short, it runs like this: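 Values are percent inhibition of IKZF1 signal, normalised plate by plate against vehicle and a reference degrader. HEK293FT cells stably expressing an IKZF1 fusion were seeded at 2000 per well in 384-well plates and exposed to 5 μM compound in single wells overnight at 37 °C. After 30 min lysis at room temperature, lysates were incubated overnight with a commercial HTRF total-IKZF1 antibody kit, and the background-subtracted 665/620 nm time-resolved FRET ratio was read. On each plate, vehicle was set at 0% and the reference degrader at 100%.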
Background: TR-FRET usually uses a lanthanide donor and a delayed reading to cut background.

Another test concerns HEK293FT dCK*-only. The test can be described thus: relative growth in counter assay (no AraC = 100%, AraC + DMSO = 0%); higher = more growth rescue independent of IKZF1. The settings on record: compound concentration: 5 uM; AraC concentration: 0.3 uM; overnight pretreatment + 4 days AraC. In short, it runs like this: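 This counter assay used HEK293FT cells expressing only an engineered kinase construct, seeded at 300 per well in 384-well plates. Compound was added at 5 μM 2 h after seeding, and after overnight at 37 °C the cells received a nucleoside suicide substrate at 0.3 μM plus medium for 4 days. On day 5, nuclei stained with Hoechst 33342 were counted by imaging, and relative growth was normalised per plate; wells without suicide substrate were set at 100% and wells with substrate plus vehicle at 0%.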

For a further test, the system named is HEK293FT dCK*-IKZF1. The test can be described thus: relative growth recovery (pomalidomide 10 uM = 100%, DMSO = 0%); higher = more growth rescue (IKZF1 fusion degradation). The settings on record: compound concentration: 5 uM; AraC concentration: 0.3 uM; overnight pretreatment + 4 days AraC. Put shortly: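 HEK293FT cells stably expressing an engineered deoxycytidine kinase–IKZF1 fusion were seeded at 300 per well in 384-well plates and given 5 μM compound 2 h later. After overnight incubation at 37 °C, a nucleoside suicide substrate at 0.3 μM was added with medium for 4 days, and on day 5 Hoechst 33342-stained nuclei were counted by whole-well imaging. Growth recovery was normalised per plate between a reference degrader and vehicle, set to 100% and 0% respectively, and the values are means of duplicates run on different days.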

Chain of IKZF1 (dCK*-IKZF1 fusion in HEK293FT) (Q13422 whole entry, looked up, the tested form may be a part): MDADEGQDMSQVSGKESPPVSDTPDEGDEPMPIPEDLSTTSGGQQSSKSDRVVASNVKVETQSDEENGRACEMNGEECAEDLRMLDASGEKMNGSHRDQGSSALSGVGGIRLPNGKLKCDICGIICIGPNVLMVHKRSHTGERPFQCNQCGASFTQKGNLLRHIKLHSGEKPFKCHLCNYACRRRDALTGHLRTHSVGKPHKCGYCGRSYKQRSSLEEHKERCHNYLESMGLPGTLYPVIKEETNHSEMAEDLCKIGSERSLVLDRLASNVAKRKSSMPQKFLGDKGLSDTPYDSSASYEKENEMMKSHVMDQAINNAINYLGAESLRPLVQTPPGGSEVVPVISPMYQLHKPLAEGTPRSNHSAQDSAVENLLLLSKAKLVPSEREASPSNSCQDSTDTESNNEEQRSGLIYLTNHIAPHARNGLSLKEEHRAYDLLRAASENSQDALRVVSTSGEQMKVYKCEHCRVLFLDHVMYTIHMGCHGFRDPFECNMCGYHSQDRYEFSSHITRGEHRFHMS

For the molecule `C[C@H]1NCc2cc(-c3ccc4c(=O)c(C(=O)O)cn(C5CC5)c4c3OC(F)F)ccc21` [Garenoxacin (Mesylate hydrate)], the “inhibition of IKZF1 HTRF signal” value in test [1] is -29%. The “relative growth in counter assay” value in the test with HEK293FT dCK*-only was -3.04%. For the same molecule, the relative growth recovery in the test on HEK293FT dCK*-IKZF1 was -1.59%.
The matching figures for `Fc1ccc(CNc2ncnc3ccc(F)cc23)cc1` [spautin-1]: 8.67%, -2.11% and 5.96%.
Taken in the same sequence, the figures for `O=C(Nc1ccc(F)cc1)N1CCc2ccccc2C1c1ccc(C(F)(F)F)cc1` (stereo unspecified) were -25.5%, 4.9% and -0.27%.
Regarding `c1ccc(-c2ccc(C(c3ccccc3)n3ccnc3)cc2)cc1` (stereo unspecified), in test [1], the “inhibition of IKZF1 HTRF signal” value is 17.6%. In addition, the “relative growth in counter assay” value in the test with HEK293FT dCK*-only came out at 3.99%. The relative growth recovery in the test with HEK293FT dCK*-IKZF1 was -0.555%.
Taken in the same sequence, the figures for `CC(=O)N(O)[C@@H]1c2cc(C#N)ccc2OC(C)(C)[C@H]1O` were 13.4%, -4.7% and -2.73%.
The matching figures for `CCc1c2c(nc3ccc(O)cc13)-c1cc3c(c(=O)n1C2)COC(=O)[C@]3(O)CC`: 36.8%, -33.9% and -13%.
The matching figures for `O=C(/C=C/c1cccnc1)c1ccncc1`: -25%, -28.4% and -6.42%.
As for `COc1ccc(NS(=O)(=O)c2ccc(N)cc2)nn1`, in test [1], the “inhibition of IKZF1 HTRF signal” value was -33.3%. In the test with HEK293FT dCK*-only, the “relative growth in counter assay” value is -4.98%. Further, the relative growth recovery with HEK293FT dCK*-IKZF1 is -1.8%.
Taken in the same sequence, the figures for `O=C1Nc2cc(Br)ccc2/C1=C1/Nc2ccccc2/C1=N\O` [3-inhibitor] were -34.6%, -10.1% and -4.43%.
Taken in the same sequence, the figures for `O=C(Nc1ccc(S(=O)(=O)C(F)(F)F)cc1)C1=CCN(c2ncccc2C(F)(F)F)CC1` were -40.9%, 62.2% and 53.1%.
Regarding `CCCCC1OC(=O)c2ccccc21` (stereo unspecified) [Butylphthalide], in test [1], the “inhibition of IKZF1 HTRF signal” value was -30.6%. The “relative growth in counter assay” value with HEK293FT dCK*-only amounted to 1.67%. Further, the relative growth recovery with HEK293FT dCK*-IKZF1 came to 1.08%.
Taken in the same sequence, the figures for `COc1ncnc(NS(=O)(=O)c2ccc(N)cc2)c1OC` were -56.1%, -8.08% and 0.355%.
